About 790 (34%) of roughly 2,300 compounds were called active. The list shows a part of the results. Measured potencies and affinities stand elsewhere. Unmarked numbers belong to inactive results. No rule for the calls is given here.
Assay: THP-1 cell cytotoxicity, dose response, cytotoxicity control for non-replicating M. tuberculosis project (AID 489025)
Details: THP-1 cell viability; series mostly up to 40 µM; viability: at the top concentration

Row | SMILES | viability [%]
1 | O=C1c2ccccc2C(=O)N1CCOc1ccc(F)cc1 | 95.2
2 | Cc1cc(C)cc(OC(=O)CCN2C(=O)c3ccccc3C2=O)c1 | 100
3 | O=C(c1ccc([N+](=O)[O-])o1)N1CCN(c2nc3ccc(F)cc3s2)CC1 | 106
4 | COc1cccc2cc(C(=O)c3ccc([N+](=O)[O-])cc3)oc12 | 85.8
5 | C=CC[n+]1ccn(-c2nc3ccccc3nc2[N-]S(=O)(=O)c2cccs2)c1 | 110
6 | CCCCCCNC(=O)c1ccc(Br)o1 | 104
7 | CC(=O)CCC1CC(c2ccc(Cl)cc2)=NO1 (stereo not drawn) | 103
8 | Cc1c(Cl)cccc1NC(=O)C(=O)NNC(=O)c1ccccc1F | 79.9
9 | CCOC(=O)c1c(NC(=O)COC(=O)c2ccccn2)sc2c1CCC2 | 97.1
10 | O=C(Nc1nnc(-c2cc(Cl)ccc2Cl)o1)C1=COCCO1 | 75.8
11 | O=C(CCN1C(=O)S/C(=C\c2ccc(F)cc2)C1=O)Nc1ccc(C(=O)O)c(O)c1 | 107
12 | O=C(NNC(=O)c1ncc(Cl)c(Cl)c1Cl)c1ccc(F)cc1 | 92.2
13 | CC1CCN(CCOCCSc2ccc(Cl)cc2)CC1 | 74
14 | COc1ccc2cc(C(=O)NCc3ccccc3)c(=O)oc2c1 | 103
15 | O=C(CCC1CCCC1)NCc1ccccn1 | 107
16 | COc1ccc(NC(=O)COc2ccc3c(c2)CCC3)cc1 | 111
17 | Cc1ccc(C2=N/C(=C\c3cccnc3)C(=O)O2)cc1 | 117
18 | O=C1OC(/C=C/c2ccccc2)=NC/1=C\c1cccnc1 | 119
19 | Cn1c(=O)c(Oc2ccc(Cl)cc2)c(O)c2ccccc21 | 118
20 | C=CCn1c(=O)c(C(=O)Nc2cccnc2)c(O)c2ccccc21 | 103
21 | Cc1cccnc1NC(=O)c1c(O)c2ccccc2n(C)c1=O | 85.8
22 | CCn1c(=O)c(C(=O)Nc2ncccc2C)c(O)c2ccccc21 | 71.2
23 | COc1cc(C2C3=C(CC(C)(C)CC3=O)OC(N)=C2[N+](=O)[O-])ccc1O (stereo not drawn) | 97.8
24 | CCCCOc1ccc(CSCCN)cc1Cl | 99.1
25 | O=C1N(c2ccc3c(c2)OCCO3)C(c2ccccc2)C1(F)F (stereo not drawn) | 117
26 | NC(=O)COc1ccc2cc(-c3ccc(F)cc3)c(=O)oc2c1 | 119

Row | SMILES | viability [%]
27 | Cc1n[nH]c(=S)n1/N=C/c1ccc(OCc2ccc(Cl)cc2Cl)cc1 | 107
28 | CN1CCC(O)(c2cccs2)C(C(=O)c2cccs2)C1 (stereo not drawn) | 74.7
29 | CC1CCN(C(=O)C2COc3ccccc3O2)CC1 (stereo not drawn) | 102
30 | C/C(=N\Nc1nc2ccccc2[nH]1)c1ccc(N2CCOCC2)cc1 | 81.7
31 | CCCn1c(=O)c(C(=O)N/N=C/c2ccccc2F)c(O)c2ccccc21 | 78.5
32 | CCCCN(C/C=C/c1ccccc1OC)Cc1ccccc1 | 88.6
33 | COc1ccc(N2C(=O)CC(Sc3nc4ccccc4s3)C2=O)cc1OC (stereo not drawn) | 108
34 | O=C(COc1cccc2ccccc12)Nc1ccc(Cl)cc1C(=O)O | 114
35 | CCOc1cccc2cc(C(=O)NC(C)c3ccccc3)c(=N)oc12 (stereo not drawn) | 74.4
36 | O=C(NCc1cccs1)c1cc(-c2ccc(O)cc2)on1 | 109
37 | O=C(OCC(=O)N1CCCCC1)c1cc2ccccc2cc1O | 103
38 | Cc1cccc(NC(=O)CO/N=C/c2ccc3c(c2)OCO3)c1 | 92.5
39 | O=C(CN1CCN(c2ccc([N+](=O)[O-])cc2)CC1)Nc1ccccn1 | 74.5
40 | Cc1csc(NC(=O)c2cc([N+](=O)[O-])cc([N+](=O)[O-])c2)n1 | 93.5
41 | O=C(NCc1cccs1)c1ccc(Br)o1 | 103
42 | O=C(Nc1ncccn1)c1ccc([N+](=O)[O-])o1 | 91.8
43 | COc1cccc(COC(=O)c2sc3nc4n(c(=O)c3c2C)CCC4)c1OC | 107
44 | O=C(Nc1ccc(-c2nc3ccccc3c(=O)o2)cc1)c1ccco1 | 100
45 | O=C(N/N=C/c1ccc(OC(=O)c2ccco2)cc1)c1ccccn1 | 94.2
46 | CC(C)(C)/C(O)=C/c1nc2ccccc2oc1=O | 93.4
47 | O=C1N/C(=N\c2ccccn2)SC1Cc1ccc(Cl)cc1 (stereo not drawn) | 103
48 | COc1ccc(/C(=N/O)C(C)(C)NO)cc1 | 90.7
49 | CO/N=C/CC(=O)c1ccc(OC)cc1 | 96.5
50 | Cc1cc2nc(CSc3ccc(Cl)cc3)cc(=O)n2[nH]1 | 96.9
51 | CSCCC(=O)N1CCCC(N2CCN(c3cccc(C(F)(F)F)c3)CC2)C1 (stereo not drawn) | 96.2
52 | CCC(C)c1ccc(OCCn2ccnc2)cc1 (stereo not drawn) | 76.9

Row | SMILES | viability [%]
53 | C/C(=C\C(=O)c1ccncc1)Nc1ccccc1O | 111
54 | CCOC(=O)c1ccc(NC(=O)CCSCCc2ccccn2)cc1 | 103
55 | Cc1ccc(OCCCCc2c(C)n[nH]c2C)cc1 | 77.8
56 | CC1CCc2c(sc3nc(CSc4ncn[nH]4)[nH]c(=O)c23)C1 (stereo not drawn) | 97
57 | CC1CC(C)CN(CCOCCSc2ccc(Cl)cc2)C1 (stereo not drawn) | 73.7
58 | Cc1cc(Cl)ccc1NNC(=O)c1cccs1 | 106
59 | O=C(c1ccccc1)c1nc[nH]c1C(=O)Nc1ccccc1 | 70.5
60 | CN(C)CCC(=O)N1c2ccccc2Sc2ccc(Cl)cc21 | 90.3
61 | O=S1(=O)N=C(N/N=C/C=C/c2ccccc2)c2ccccc21 | 84.3
62 | COc1ccc(OCc2n[nH]c(=S)o2)cc1 | 103
63 | CCCCn1c(N)c(-c2nc3ccccc3o2)c2c([N+](=O)[O-])nn(CC)c(=O)c21 | 113
64 | CCOCC(=O)Nc1ccc(C)c(Cl)c1 | 111
65 | CSC1=N/C(=C\c2ccc(Br)o2)C(=O)S1 | 118
66 | Cc1ccc(-c2nnc(C)c(N3CCCC3)n2)cc1 | 122
67 | O=C(CN1CCN(c2ccccc2O)CC1)Nc1ccc2c(c1)CCC2 | 82.9
68 | CCOc1ccc(OCCSc2ccc(S(=O)(=O)N3CCN(C)CC3)cn2)cc1 | 76.5
69 | CC(C)c1ccc(OCC(=O)NCc2ccccc2)cc1 | 82.5
70 | Cc1cc2cc(CNC(=O)COc3ccccc3)ccc2n1C | 107
71 | Cc1cccc(NC(=O)c2cc3ccccc3o2)c1 | 86
72 | Cc1nonc1C(=O)N/N=C/c1ccc([N+](=O)[O-])o1 | 98.2
73 | NC(=O)COC(=O)c1sc2ccccc2c1Cl | 91.8
74 | COc1ccc(NC(=O)c2cc3ccccc3o2)cc1 | 107
75 | Cc1cc(C(=O)N/N=C/C=C/c2ccccc2)c(C)o1 | 79.3
76 | O=C(Nc1ccc(Cl)c(Cl)c1)O/N=C/c1ccncc1 | 86
77 | O=C(NC1CC2CCC1C2)C1COc2ccccc2O1 (stereo not drawn) | 94.5
78 | O=C(NCc1ccccc1)c1cc2ccccc2oc1=O | 114
